SARS PLP yeast = SARS-CoV PLP inhibition in yeast | S. cerevisiae expressing SARS-CoV PLpro, growth rescue | Potency, µM (highest dose often 32.9 µM), for the others: at the highest dose activity, positive = growth rescue, usual class: activators | 330,000 compounds, 0.19% hits | AID 485353; calls by dose curve; further: potency means the concentration at half of the fitted maximal effect; 0% is about no effect; nearly all actives have a fitted effect of over 55% in size
Pf growth 96h = P. falciparum growth inhibition at 96 hour, primary screen for plastid delayed-death inhibitors; P. falciparum luciferase reporter growth, 96 h; Potency, µM (titrated, usually from 28.7 µM), for the others: top-dose activity change, negative = inhibition, actives largely listed as inhibitors; 320,000 compounds, 6.9% hits; AID 504834; further: potency means the concentration at half of the fitted maximal effect; on the % scale 0 is the no-effect control and ±100 the full control effect
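Cell-based qHTS: luciferase-tagged P. falciparum in erythrocytes (2% hematocrit, 0.05% parasitemia final) incubated with compounds for 96 hours, 37 C, 5% CO2; luciferase detection reagent then added and luminescence measured.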
AMA1-RON2 inh = disrupts binding of P. falciparum AMA1 to RON2; 360,000 compounds, 0.2% hits; Potency, µM (highest dose often 58.2 µM), inactives show at the top dose activity change, negative = inhibition, most hits filed as inhibitors; AID 720542; AlphaScreen AMA1-biotinylated RON2 peptide binding;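 further: potency means the concentration at half of the fitted maximal effect; 0% = vehicle wells and -100% = peptide control; nearly all actives have a fitted effect of over 45% in size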
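AMA1 (3D7) with his tag at 25 nM final met compounds first, then biotinylated RON2 peptide at 25 nM; detection used donor plus acceptor beads, 10 µg/mL apiece, read by AlphaScreen after 30 min at room temperature.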
CHX counter = counter-screen hit for Shiga toxin inhibitors, cycloheximide; cell reporter, cycloheximide protein synthesis inhibition counterscreen; 300,000 compounds, 12% hits; max response, %; in the data active means max response mostly above about 13%, no sharp cut-off; inactive means mostly below about 14%; further: read at 38.3 µM for the half of the compounds with a filed dose; 0% is about no effect
Shiga toxin inh = inhibitors of Shiga toxin in Vero cells | Vero cells, Shiga toxin protein synthesis inhibition reporter | inhibition, % at 38.7 µM | 290,000 compounds, 9.2% hits | AID 2315; in the data active means inhibition mostly above about 28%, no sharp cut-off; inactive means mostly below about 43%; further: 0% is about no effect
Pf growth 48h = P. falciparum growth inhibition at 48 hours (one generation) | P. falciparum luciferase growth in erythrocytes, 48 h | AID 504832 | Potency, µM (highest dose often 28.7 µM), for inactives: top-dose activity change, negative = inhibition, most hits filed as inhibitors | 310,000 compounds, 5.9% hits; further: potency means the concentration at half of the fitted maximal effect; on the % scale 0 is the no-effect control and ±100 the full control effect
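Compounds are pin-transferred into medium, infected erythrocytes (2% hematocrit, 0.1% parasitemia final) are added, and plates sit one parasite generation at 37 C in 5% CO2. Detection reagent is then added and luminescence measured.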
Active calls of the source: *; i = inactive; u = inconclusive; x = no result given; + = active, no number; [ ] = another dose, or the depositor's remark. Most compounds without a hit are left out; they make up all but 19% or so of the library. Unless noted, the call rests on the fitted dose curve; in most records, active means well fitted curve in the direction sought with a large enough effect; inconclusive means small, poorly fitted or top-dose-only effect, or another doubt; inactive means no such curve, though single readings can be large; an effect the other way counts as inactive or inconclusive.

SMILES | SARS PLP yeast | Pf growth 96h | AMA1-RON2 inh | CHX counter | Shiga toxin inh | Pf growth 48h
O=C(COc1ccc(Cl)cc1)OCC(=O)N1CCOCC1 | 2% | x | -3% | x | x | x
Nc1n[nH]c(-c2ccc([N+](=O)[O-])cc2[N+](=O)[O-])n1 | 1% | 6% | 43% | 0 | 6 | 17%
CC(C)(C)OC(=O)C(C)(C)Sc1nnc(N)s1 | 0% | 29% | -7% | -2 | 2 | u
CCOC(=O)C(NC(=O)c1ccccc1)(Nc1cc(C)on1)C(F)(F)F (stereo not drawn) | -3% | 5.2µM* | u | -1 | -8 | 19%
COc1cccc(-c2nc(CS(=O)CC(=O)NCc3ccc4c(c3)OCO4)c(C)o2)c1 (stereo not drawn) | 4% | -19% | 5% | -4 | -4 | x
O=C(C1=C[C@H](C2CCCCC2)C[C@H](OCc2ccc(CO)cc2)O1)N1CCN(Cc2ccccc2)CC1 | 0% | 12µM* | -11% | -2 | -3 | 5.2µM*
O=S(=O)(Cc1ccccc1)NCCc1cccc(Cl)c1 | -3% | 3.3µM* | -5% | -2 | 25 | -19%
COc1ccc(/C=C/C(=O)c2ccc(NC(=O)c3cccs3)cc2)cc1OC | 17% | -12% | -11% | 22* | 70* | u
COCCCn1c(SCC(=O)OC2CCCCC2)nnc1-c1ccco1 | -7% | u | 0% | 17* | 19 | u
O=C(CCCOc1ccc(Cl)cc1Cl)Nc1ccncc1 | -25% | -41% | 1% | 15* | 25 | x
Cc1nnsc1C(=O)NC(C)C12CC3CC(CC(C3)C1)C2 (stereo not drawn) | -2% | u | -7% | -2 | -23 | u
CN(C)c1ccc(Nc2ccc([N+](=O)[O-])cn2)cc1 | -1% | -29% | -6% | 34* | 132* | 151%
CC(=NNc1ccccc1)C(C)=NNc1ccccc1 | x | x | -2% | x | x | x
CC(=O)c1sc(NC(=O)c2ccccc2C)nc1C | -6% | 161% | -14% | 47* | 51 | 122%
COc1ccc(C(=O)N(C)C2CCCN(Cc3ccccc3F)C2)cc1C (stereo not drawn) | 6% | 5.2µM* | 5% | -2 | 1 | u
Cc1cc(NC(=O)c2ccc(-c3ccccc3[N+](=O)[O-])o2)no1 | 0% | x | -4% | x | x | x
C[C@H](NC(=O)[C@@H]1Cc2ccccc2CN1)C(=O)Nc1ccc2c(c1)OCCO2 | 3% | -5% | 31% | 36* | 51* | -9%
Cc1cc(Oc2ccccc2)nc(-c2ccccc2)n1 | -5% | -1% | 26% | 27* | 20 | 44%
O=C(Cn1cnc2cc([N+](=O)[O-])ccc2c1=O)NCc1ccccc1 | 3% | 5% | 1% | -3 | -10 | -9%[5.75 µM]
O=C(C[n+]1cc(-c2ccc(Cl)cc2)n2c1CCC2)N1c2ccccc2Sc2ccccc21 | 2% | u | -3% | -2 | -1 | 1.7µM*
O=C(Nc1ccc2c(c1)OCCO2)c1ccc(Cl)cc1Cl | 2% | u | -8% | 24* | x | 209%
CCC(=O)Nc1cccc(C(=O)/C=C/c2ccccc2)c1 | -27% | u | -6% | 25* | 38 | 44%
O=C(Nc1ccc2c(c1)OCCO2)c1ccccc1 | -4% | i | -1% | 42* | 69* | 228%
O=C(O)c1cccc(-c2nc3ccccc3[nH]2)c1 | 17% | 2.3µM* | 0% | 27* | 32* | 197%
Cc1ccc2c(CSc3nncn3C)cc(=O)oc2c1C | -2% | -10% | -1% | 7 | -12 | -10%
SMILES | SARS PLP yeast | Pf growth 96h | AMA1-RON2 inh | CHX counter | Shiga toxin inh | Pf growth 48h
COc1ccc(C=C(C#N)C(=O)c2ccccc2)cc1 | x | x | 4% | x | x | x
Nc1nnc(SCCCC(=O)c2ccc(F)cc2)s1 | -23% | 6% | 16% | 33* | + | 31%
COc1ccc(OCC(=O)Nc2cc(OC)cc(OC)c2)cc1 | -5% | 38% | -9% | -2 | -11 | x
CC(=O)N/C(=C\c1ccccc1)C(=O)OCC(=O)NC(=O)c1ccccc1 | -3% | -4% | -12% | x | x | 12%
O=C(Nc1ccccc1Cl)C(Cl)C(=O)c1ccccc1 (stereo not drawn) | -4% | 5% | -4% | 48* | 102* | 39%
Brc1ccc(N/N=C(/N=Nc2nn[nH]n2)c2ccccc2)cc1 | u | 1.9µM* | -5% | 19* | 53 | 3.3µM*
O=C(O)c1cnn(-c2nc(-c3ccc(Cl)cc3)cs2)c1C(F)(F)F | -6% | 16% | -6% | 53* | 82* | x
O=C(Cn1nc(Cl)nc1Cl)c1ccc([N+](=O)[O-])cc1 | 0% | 2.9µM* | -8% | 10 | 3 | 13µM*
Cc1nnc2sc(SCC(=O)Nc3cccc(Cl)c3)nn2c1=O | -2% | u | 85% | 5 | 4 | -23%
COc1ccc(Cl)cc1NC(=O)NNC(=O)c1ccccn1 | -2% | 10µM* | 96% | 24* | -1 | -23%
COc1ccc(C(=O)NCC(=O)NCC2COc3ccccc3O2)cc1 (stereo not drawn) | 4% | 59% | -19% | -2 | 32 | x
O=C(Nc1nnc(SCc2ccccn2)s1)C1CC(=O)N(c2ccc(F)cc2)C1 (stereo not drawn) | -2% | u | 23% | -3 | -5 | -5%
O=C(Nc1sc2c(c1C(=O)O)CCCC2)c1cccs1 | -53% | 315% | 16% | 27* | 127* | 39%
Cc1ccccc1COC(=O)CNC(=O)c1sc2ccccc2c1Cl | -1% | 0% | 14% | x | x | 26%
CCOC(=O)c1ccc(/[N+]([O-])=C/c2ccccc2)cc1 | -9% | 194% | u | x | x | 161%
O=C(NCc1ccccn1)C(C(=O)c1ccc(F)cc1)n1ccccc1=O (stereo not drawn) | 4% | 13µM* | 59% | -3 | -6 | 7%
N=c1c2c(ncn1Cc1ccco1)Oc1cc(O)ccc1C2c1ccccc1 (stereo not drawn) | 1% | u | 5% | -1 | -6 | 12µM*
COc1ccc(-c2cnc(N)n2CC2CCCO2)cc1 (stereo not drawn) | 3% | x | 43% | 22* | 65 | u
O=S(=O)(Nc1ccc(F)cc1)c1cccc2nsnc12 | u | -32% | 1% | -3 | -12 | 1%
CC1(C)CC2(CCO1)OC(=O)CC2C(=O)Nc1cccc2ccccc12 (stereo not drawn) | 4% | 201% | -11% | 11 | 1 | x

Compound activity (PubChem BioAssay)
